Measurements from the supplement of paper PMC8728848.
Many of the other results were omitted from the sample, so the strongest signals are more common in it than they were.

B1: Siglec-7-SA-PE-180 (Homo sapiens), Q9Y286 (protein)
chain: MLLLLLLPLLWGRERVEGQKSNRKDYSLTMQSSVTVQEGMCVHVRCSFSYPVDSQTDSDPVHGYWFRAGNDISWKAPVATNNPAWAVQEETRDRFHLLGDPQTKNCTLSIRDARMSDAGRYFFRMEKGNIKWNYKYDQLSVNVTALTHRPNILIPGTLESGCFQNLTCSVPWACEQGTPPMISWMGTSVSPLHPSTTRSSVLTLIPQPQHHGTSLTCQVTLPGAGVTTNRTIQLNVSYPPQNLTVTVFQGEGTASTALGNSSSLSVLEGQSLRLVCAVDSNPPARLSWTWRSLTLYPSQPSNPLVLELQVHLGDEGEFTCRAQNSLGSQHVSLNLSLQQEYTGKMRPVSGVLLGAVGGAGATALVFLSFCVIFIVVRSCRKKSARPAADVGDIGMKDANTIRGSASQGNLTESWADDNPRHHGLAAHSSGEEREIQYAPLSFHKGEPQDLSGQEATNNEYSEIKIPK
B2: ECA (Erythrina cristagalli), P83410 (protein)
chain: VETISFSFSEFEPGNDNLTLQGAALITQSGVLQLTKINQNGMPAWDSTGRTLYTKPVHMWDSTTGTVASFETRFSFSIEQPYTRPLPADGLVFFMGPTKSKPAQGYGYLGVFNNSKQDNSYQTLAVEFDTFSNPWDPPQVPHIGIDVNSIRSIKTQPFQLDNGQVANVVIKYDAPSKILHVVLVYPSSGAIYTIAEIVDVKQVLPDWVDVGLSGATGAQRDAAETHDVYSWSFQASLPE

Columns and labels:
Assay in all cases: glycan array binding signal (z-score within array); higher = stronger binding
Details in all cases: glycan notation: IUPAC condensed, linker removed
[1] = biological target: Neu5Ac(a2-6)Gal(b1-4)GlcNAc(b1-2)Man(a1-3)[Gal(b1-4)GlcNAc(b1-2)Man(a1-6)]Man(b1-4)GlcNAc(b1-4)GlcNAc
Outline: (§1)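 Arrays were curated from the Consortium for Functional Glycomics database, 3228 in total, and kept only where the protein sequence was available. Binding is expressed as a within-array Z-score. This score was averaged across arrays of the same protein sequence at different concentrations or buffers and across linkers, and negative values can be read as non-binding.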

[2] = biological target: Neu5Ac(a2-6)Gal(b1-4)GlcNAc(b1-3)Gal(b1-4)GlcNAc(b1-3)GalNAc
Outline: as §1

[3] = biological target: Neu5Ac(a2-6)GalNAc(b1-4)GlcNAc6S
Outline: as §1

Neu5Ac(a2-8)Neu5Ac = biological target: Neu5Ac(a2-8)Neu5Ac
Outline: as §1

[4] = biological target: Neu5Ac(a2-8)Neu5Ac(a2-3)[Gal(b1-3)GalNAc(b1-4)]Gal(b1-4)Glc
Outline: as §1

[5] = biological target: Neu5Gc(a2-3)Gal(b1-3)GlcNAc
Outline: as §1

Neu5Gc(a2-6)GalNAc = biological target: Neu5Gc(a2-6)GalNAc
Outline: as §1

[6] = biological target: Neu5Gc(b2-6)Gal(b1-4)GlcNAc
Outline: as §1

[7] = biological target: Fuc(a1-2)Gal(b1-3)GalNAc(b1-3)Gal(a1-4)Gal(b1-4)Glc
Outline: as §1

[8] = biological target: Fuc(a1-2)Gal(b1-3)[Fuc(a1-4)]GlcNAc(b1-3)[Gal(b1-4)GlcNAc(b1-6)]Gal(b1-4)Glc
Outline: as §1

[9] = biological target: Fuc(a1-2)Gal(b1-4)[Fuc(a1-3)]GlcNAc(b1-3)GalNAc
Outline: as §1

[10] = biological target: Fuc(a1-2)Gal6S(b1-4)Glc6S
Outline: as §1

[11] = biological target: Fuc(a1-2)[Gal(a1-3)]Gal(b1-4)GlcNAc(b1-2)Man
Outline: as §1

[12] = biological target: Fuc(a1-2)[Gal(a1-3)]Gal(b1-4)GlcNAc(b1-6)GalNAc
Outline: as §1

[13] = biological target: Fuc(a1-2)[Gal(a1-3)]Gal(b1-4)[Fuc(a1-3)]GlcNAc(b1-3)GalNAc
Outline: as §1

[14] = biological target: Fuc(a1-3)[GalNAc(b1-4)]GlcNAc
Outline: as §1

[15] = biological target: Gal(a1-3)Gal(b1-4)GlcNAc(b1-2)Man
Outline: as §1

[16] = biological target: Gal(a1-3)Gal(b1-4)[Fuc(a1-3)]GlcNAc(b1-2)Man(a1-3)[Gal(a1-3)Gal(b1-4)[Fuc(a1-3)]GlcNAc(b1-2)Man(a1-6)]Man(b1-4)GlcNAc(b1-4)GlcNAc
Outline: as §1

[17] = biological target: Gal(b1-3)GlcNAc(a1-6)Gal(b1-4)GlcNAc
Outline: as §1

[18] = biological target: Gal(b1-3)GlcNAc(b1-6)GalNAc
Outline: as §1

[19] = biological target: Gal(b1-3)[Fuc(a1-4)]GlcNAc
Outline: as §1

[20] = biological target: Gal(b1-4)GlcNAc(b1-3)Gal(b1-4)GlcNAc(b1-2)Man(a1-3)[Gal(b1-4)GlcNAc(b1-3)Gal(b1-4)GlcNAc(b1-2)Man(a1-6)]Man(b1-4)GlcNAc(b1-4)GlcNAc
Outline: as §1

[21] = biological target: Gal(b1-4)GlcNAc(b1-3)Gal(b1-4)GlcNAc(b1-2)[Gal(b1-4)GlcNAc(b1-3)Gal(b1-4)GlcNAc(b1-6)]Man(a1-6)[Gal(b1-4)GlcNAc(b1-3)Gal(b1-4)GlcNAc(b1-2)Man(a1-3)]Man(b1-4)GlcNAc(b1-4)[Fuc(a1-6)]GlcNAc
Outline: as §1

[22] = biological target: Gal(b1-4)GlcNAc(b1-3)Gal(b1-4)GlcNAc(b1-3)Gal(b1-4)GlcNAc(b1-2)Man(a1-3)[Gal(b1-4)GlcNAc(b1-3)Gal(b1-4)GlcNAc(b1-3)Gal(b1-4)GlcNAc(b1-2)Man(a1-6)]Man(b1-4)GlcNAc(b1-4)GlcNAc
Outline: as §1

[23] = biological target: Gal(b1-4)GlcNAc(b1-3)Gal(b1-4)GlcNAc(b1-3)Gal(b1-4)GlcNAc(b1-2)[Gal(b1-4)GlcNAc(b1-3)Gal(b1-4)GlcNAc(b1-3)Gal(b1-4)GlcNAc(b1-6)]Man(a1-6)[Gal(b1-4)GlcNAc(b1-3)Gal(b1-4)GlcNAc(b1-3)Gal(b1-4)GlcNAc(b1-2)Man(a1-3)]Man(b1-4)GlcNAc(b1-4)[Fuc(a1-6)]GlcNAc
Outline: as §1

[24] = biological target: Gal(b1-4)GlcNAc(b1-3)Gal(b1-4)GlcNAc(b1-3)[Gal(b1-4)GlcNAc(b1-3)Gal(b1-4)GlcNAc(b1-6)]GalNAc
Outline: as §1

[25] = biological target: Gal(b1-4)GlcNAc(b1-3)Gal(b1-4)GlcNAc(b1-6)[Gal(b1-3)]GalNAc
Outline: as §1

[26] = biological target: Gal(b1-4)GlcNAc(b1-3)[Gal(b1-4)GlcNAc(b1-6)]GalNAc
Outline: as §1

[27] = biological target: Gal(b1-4)GlcNAc(b1-6)Gal(b1-4)GlcNAc(b1-6)GalNAc
Outline: as §1

GalNAc(a1-3)GalNAc = biological target: GalNAc(a1-3)GalNAc
Outline: as §1

GalNAc(b1-3)Gal = biological target: GalNAc(b1-3)Gal
Outline: as §1

GalNAc3S(b1-4)GlcNAc3S = biological target: GalNAc3S(b1-4)GlcNAc3S
Outline: as §1

Glc(a1-4)Glc = biological target: Glc(a1-4)Glc
Outline: as §1

[28] = biological target: GlcNAc(b1-3)Gal(b1-4)GlcNAc(b1-3)Gal(b1-4)GlcNAc(b1-2)Man(a1-3)[GlcNAc(b1-3)Gal(b1-4)GlcNAc(b1-3)Gal(b1-4)GlcNAc(b1-2)Man(a1-6)]Man(b1-4)GlcNAc(b1-4)GlcNAc
Outline: as §1

[29] = biological target: GlcNAc(b1-3)Gal(b1-4)GlcNAc(b1-3)Gal(b1-4)GlcNAc(b1-2)[GlcNAc(b1-3)Gal(b1-4)GlcNAc(b1-3)Gal(b1-4)GlcNAc(b1-6)]Man(a1-6)[GlcNAc(b1-3)Gal(b1-4)GlcNAc(b1-3)Gal(b1-4)GlcNAc(b1-2)Man(a1-3)]Man(b1-4)GlcNAc(b1-4)[Fuc(a1-6)]GlcNAc
Outline: as §1

[30] = biological target: GlcNAc(b1-3)Gal(b1-4)GlcNAc(b1-3)Gal(b1-4)GlcNAc(b1-3)Gal(b1-4)GlcNAc(b1-3)Gal(b1-4)GlcNAc(b1-2)Man(a1-3)[GlcNAc(b1-3)Gal(b1-4)GlcNAc(b1-3)Gal(b1-4)GlcNAc(b1-3)Gal(b1-4)GlcNAc(b1-3)Gal(b1-4)GlcNAc(b1-2)Man(a1-6)]Man(b1-4)GlcNAc(b1-4)[Fuc(a1-6)]GlcNAc
Outline: as §1

[31] = biological target: GlcNAc(b1-3)Gal(b1-4)GlcNAc(b1-6)[Gal(b1-3)]GalNAc
Outline: as §1

GlcNAc(b1-3)GalNAc = biological target: GlcNAc(b1-3)GalNAc
Outline: as §1

Binder	glycan array binding signal (z-score) [1]	glycan array binding signal (z-score) [2]	glycan array binding signal (z-score) [3]	glycan array binding signal (z-score) (Neu5Ac(a2-8)Neu5Ac)	glycan array binding signal (z-score) [4]	glycan array binding signal (z-score) [5]	glycan array binding signal (z-score) (Neu5Gc(a2-6)GalNAc)	glycan array binding signal (z-score) [6]	glycan array binding signal (z-score) [7]	glycan array binding signal (z-score) [8]	glycan array binding signal (z-score) [9]	glycan array binding signal (z-score) [10]	glycan array binding signal (z-score) [11]	glycan array binding signal (z-score) [12]	glycan array binding signal (z-score) [13]	glycan array binding signal (z-score) [14]	glycan array binding signal (z-score) [15]	glycan array binding signal (z-score) [16]	glycan array binding signal (z-score) [17]	glycan array binding signal (z-score) [18]	glycan array binding signal (z-score) [19]	glycan array binding signal (z-score) [20]	glycan array binding signal (z-score) [21]	glycan array binding signal (z-score) [22]	glycan array binding signal (z-score) [23]	glycan array binding signal (z-score) [24]	glycan array binding signal (z-score) [25]	glycan array binding signal (z-score) [26]	glycan array binding signal (z-score) [27]	glycan array binding signal (z-score) (GalNAc(a1-3)GalNAc)	glycan array binding signal (z-score) (GalNAc(b1-3)Gal)	glycan array binding signal (z-score) (GalNAc3S(b1-4)GlcNAc3S)	glycan array binding signal (z-score) (Glc(a1-4)Glc)	glycan array binding signal (z-score) [28]	glycan array binding signal (z-score) [29]	glycan array binding signal (z-score) [30]	glycan array binding signal (z-score) [31]	glycan array binding signal (z-score) (GlcNAc(b1-3)GalNAc)
B1	-0.303	-0.587	0.866	2.11	-0.067	-0.155	2.26	-0.05	–	–	–	–	–	–	–	–	–	–	–	–	–	–	–	–	–	–	–	–	–	–	–	–	–	–	–	–	–	–
B2	–	–	–	–	–	–	–	–	-0.125	-0.309	0.542	-0.123	-0.485	-0.455	-0.399	-0.226	-0.517	10.5	-0.325	-0.491	-0.234	3.88	0.699	4.58	1.81	4.2	4.88	5.59	5.39	-0.186	-0.272	-0.509	-0.148	3.72	3.4	0.151	-0.412	-0.366
